Results on 19 molecules are retold here after ChEMBL document CHEMBL3988442, “University of Dundee, Small-Polar-MMV Screening Library” (2021).

The target in this assay is AMP-activated protein kinase, AMPK (Homo sapiens) (UniProt P54646+O43741+P54619+Q9UGJ0+Q9Y478+Q13131+Q9UGI9). Description: AMP-dependent Kinase enzyme assay. An in vitro enzyme assay that detects ADP turnover that is directly proportional to AMPK activity. This uses naive AMPK that is activated during the assay with MK-8722. The class given is functional. Also noted: scale not given: direction of the effect not stated beside the values. The following applies: 30 µM.
Consider `CC(C)c1cc(C(=O)N(Cc2ccncc2)CC2CCCO2)no1` (centres undefined), for which the Percent Effect is -4.12%. Take `Cn1ccnc1C1(O)CCN(C(=O)CCc2ccccc2)CC1`: the Percent Effect worked out at 8.55%. As to `CC(C)(C)NC(=O)C1CCCCN1Cc1nccn1CC(F)(F)F` (centres undefined), the Percent Effect is -2.34%. With `CCN(CC(=O)NC)C(=O)c1sc(Cc2ccccc2)nc1C`, the Percent Effect is -3.98%. Turning to `O=C1CC[C@@H](C(=O)N2CCC(Cn3cc(C4CCCCC4)nn3)CC2)N1`, the Percent Effect turned out to be 4.87%. As for `CCCC(=O)Nc1cnn(CC(=O)Nc2ccc(SC)cc2)c1`, the Percent Effect is -33.2%. For `Cc1cc(C)c2[nH]c(C(=O)NCCN3CCCC3=O)c(C)c2c1`, the Percent Effect is 13.3%. In the case of `CCC[C@H]1CN(S(=O)(=O)N(C)Cc2ccccc2)C[C@@H]1N`, the Percent Effect was -0.364%.

In the case of `O=C(Cc1ccon1)NC1CCCN(c2ccccc2F)C1=O` (centres undefined), the Percent Effect came to 1.71%. As to `COCCN1C[C@H]2CC[C@@H]1CN(C(=O)CCc1c(C)nn(C)c1C)C2`, the Percent Effect was -4.69%.

For `O=C(Cn1cc(I)cn1)N1CCNC1=O`, the Percent Effect worked out at 0.6%. Regarding `O=C(COc1ccc(-n2cccn2)nn1)N1CCCC1`, the Percent Effect is 3.54%. The value for `Cc1csc(CCNC(=O)N2CCC(C(N)=O)CC2)n1` was -10.8%; that for `Cc1cnn(C2CN(Cc3nc4cc(Cl)ccc4n3C)C2)c1` was -6.13%; that for `Cc1cccc(-c2noc(Cn3nc(C(N)=O)ccc3=O)n2)c1` was 5.3%. In the case of `CN(CCc1cccc2ccccc12)Cc1nc(N)nc(N(C)C)n1`, the Percent Effect is -2.41%. Take `CS(=O)(=O)c1ccccc1N[C@@H]1c2ccccc2C[C@@H]1O`: the Percent Effect was -13.1%. Next, `CC(C)CC(=O)N1Cc2ccccc2CC1C(=O)Nc1nccs1` (centres undefined): -4.39%.

`CN(Cc1ccc(F)c(F)c1)Cc1cc2c(cc1Br)OCCO2`: the Percent Effect was -7%.
